# Cruzain inh Det – cruzain (T. cruzi) inhibition with detergent | P25779 | purified cruzain, Z-FR-AMC fluorescence, 0.01% Triton | Potency, µM, usual class: inhibitors | hit rate 0.43% among 200,000 | AID 1478; note: nearly all actives have a fitted effect of over 40% in size
# Target sequence (P25779 123-467 limits assumed): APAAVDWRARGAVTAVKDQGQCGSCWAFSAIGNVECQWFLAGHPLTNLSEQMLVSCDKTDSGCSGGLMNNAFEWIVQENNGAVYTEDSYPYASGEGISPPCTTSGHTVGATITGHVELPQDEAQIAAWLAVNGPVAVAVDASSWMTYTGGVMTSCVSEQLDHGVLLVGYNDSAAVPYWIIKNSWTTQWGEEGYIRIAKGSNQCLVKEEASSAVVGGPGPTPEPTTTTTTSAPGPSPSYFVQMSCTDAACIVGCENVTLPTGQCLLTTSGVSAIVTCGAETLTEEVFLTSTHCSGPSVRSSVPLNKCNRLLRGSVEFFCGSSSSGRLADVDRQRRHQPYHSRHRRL
#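 Enzyme 1.5 nM, Z-FR-AMC 2 uM, NaOAc 100 mM pH 5.5, DTT 5 mM, Triton X-100 0.01%; 15 min RT compound preincubation; kinetic ex360/em450, 60 s delta.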
# Cruzain inh noDet – inhibitors of Trypanosoma cruzi cruzain without detergent; hit rate 2.3% among 200,000; Potency, µM, hits mostly inhibitors; P25779; purified cruzain, Z-FR-AMC fluorescence, no detergent; note: nearly all actives have a fitted effect of over 40% in size
#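 Detergent-free condition (0.00005% Triton X-100) in acetate buffer pH 5.5 with DTT. 1.5 nM enzyme and compound were pre-mixed 15 min, then 2 uM Z-FR-AMC substrate added; reaction progress from fluorescence change between first and third reads (60 s).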
# A number is an active result; i = inactive; ? = inconclusive. The list is not random: actives were taken first. Their share in the collection is about 2.4%. Calls come from the whole dose curve; as a rule, active = well fitted curve in the direction sought with a large enough effect; inconclusive = small, poorly fitted or top-dose-only effect, or another doubt; inactive = no such curve, though single readings can be large; an effect the other way counts as inactive or inconclusive.
SMILES,Cruzain inh Det,Cruzain inh noDet
CCOC(=O)NC(=O)/C(C#N)=N\Nc1ccc(Cl)cc1,i,5.01µM
Cc1ccc(-n2c(=O)c3oc4ccccc4c3n(CC(=O)Nc3ccc(F)c(Cl)c3)c2=O)cc1C,i,10µM
O=C(CN1CCN(c2nc(-c3ccc(F)cc3)cs2)CC1)Nc1ccc2c(c1)OCO2,i,25.1µM
CCN(CC)C(=O)CSc1nc2ccccc2c(=O)n1-c1cccc(OC)c1,i,i
O=C1O[C@@H]([C@H](O)[C@H](O)[C@H](O)CO)[C@@H](O)[C@@H]1O,i,i
N#Cc1nc(-c2ccco2)oc1N1CCN(c2cccc(Cl)c2)CC1,i,?
Cc1cc2oc(=O)cc(-c3ccccc3)c2c(C)c1-c1ccc(N(C)C)cc1,i,14.1µM
Nc1ccc(-c2nc3ccc(C(=O)O)cc3s2)cc1,25µM,?
O=C1c2[nH]nc(-c3ccc(Br)cc3)c2C(c2cccc(O)c2)N1c1ccc(Cl)cc1 (stereo not given),i,?
NCCn1c(=O)c(CCc2ccccc2)nc2cncnc21,i,i
COc1ccc(NC(=O)C(=O)N/N=C/c2cc(C)n(-c3cccc(Cl)c3Cl)c2C)c(OC)c1,i,13µM
O=C(Nc1ccc(Cl)c(Cl)c1)Nc1nnc(CC2=CCCCC2)s1,i,25µM
Cc1ccc(-c2nn3c(-c4ccccc4C)nnc3c3ccccc23)cc1,i,i
O=c1cc(CSc2ccccc2)[nH]c(=S)[nH]1,i,i
Cc1ccc(N2CCN(S(=O)(=O)c3ccc(Cl)c4ccccc34)CC2)c(C)c1,i,10µM
CC(C)c1ccc2c(c1)CCC1C(C)(C(N)=O)CCCC21C (stereo not given),i,i
COc1ccc(CNC(=S)N/N=C/c2ccc(OC)c(OC)c2)cc1,i,i
Clc1cccc(-c2cc3nc4c(c(N5CCNCC5)n3n2)CCCC4)c1,i,25µM
CN1CCN(C(=O)c2ccc3c(c2)N(Cc2c(F)cccc2Cl)C(=O)c2ccccc2S3)CC1,i,i
CCOC(=O)c1cnc2ccc(C)cc2c1Nc1ccc(N(CC)CC)cc1,i,i
O=C(Nc1ccc(C(=O)OCc2cc(=O)n3ccsc3n2)cc1)c1cccc(F)c1,i,i
CCN(CC)S(=O)(=O)c1ccc2c(c1)N(CC(=O)NCCc1ccccc1)C(=O)CO2,i,i
Cc1ccc(C)c(N2CCN(C(=O)c3cc(S(=O)(=O)N4CCC(C)CC4)cn3C)CC2)c1,i,i
Cc1ccc(N(CC(=O)Nc2cccc(F)c2)S(=O)(=O)c2cccs2)cc1,i,i
Cc1ccc(C2=CC(c3cccs3)n3nnnc3N2)cc1 (stereo not given),i,15.8µM
SMILES,Cruzain inh Det,Cruzain inh noDet
Nc1ccc(C(=O)N2CCCC2)cc1,i,i
COc1ccc(C(=O)Nc2ccc(N(C)Cc3ccccc3)c(C(=O)O)c2)cc1,i,i
OC(c1ccc(Cl)cc1)(c1ccc(Cl)cc1)C(Cl)(Cl)Cl,i,i
CC(C)(C)c1ccc(O)c(C[N+](C)(C)C)c1,i,i
CCc1nc2cccnc2n1-c1ccc(CC(=O)Nc2ccccc2Cl)cc1,12.6µM,i
CSCC[C@@H](N)P(C)(=O)O,i,i
CCc1ccc2oc(C(=O)Nc3nc(-c4ccc(F)cc4)ns3)c(C)c2c1,i,i
COc1ccc(-c2cc(C(=O)Nc3ccccc3SC)no2)cc1,i,5µM
Cc1cccc(CNc2ncncc2-c2ccccc2C)c1,i,i
COc1ccc(-c2noc(CN(C(=O)c3ccc(C)cc3C)C(C)C)n2)cc1,i,i
CCOC(=O)N1CCN(C(=O)CSc2nc3c(cnn3-c3ccccc3)c(=O)[nH]2)CC1,i,i
N#CC1(Cc2ccccc2)c2ccccc2C=CN1C(=O)c1ccccc1 (stereo not given),i,i
Cc1c(Br)c([N+](=O)[O-])nn1CCCC(=O)Nc1sc2c(c1C#N)CCC2,i,i
C[C@@H]1CC2(OC3C[C@@]4(C)C5=CC[C@H]6C(C)(C)C(O[C@@H]7OC[C@@H](O)[C@H](O)[C@H]7O)CC[C@@]67C[C@@]57CC[C@]4(C)C31)OC(O)C1(C)OC21 (stereo not given in full),i,?
COc1cc(C2C(C(=O)Nc3ccccc3C)=C(C)Nc3nc(SCc4cc(C)ccc4C)nn32)ccc1O (stereo not given),i,i
CCOc1ccc(-c2nnc(SCC(=O)NCc3ccccc3)o2)cc1,i,i
O=C(Nc1ccc(F)cc1)c1oc2ccccc2c1NC(=O)C1CCCCC1,i,i
COc1ccc(/C=C(\C#N)C(=O)Nc2cc(S(=O)(=O)N3CCCCC3)ccc2N2CCCCC2)cc1,i,4µM
COC(=O)C1=C(C)NC(=S)NC1c1ccc(-c2cccc(Cl)c2)o1 (stereo not given),i,25µM
Cc1cc(C)c(-c2csc(NC(=O)c3cc([N+](=O)[O-])ccc3N3CCOCC3)n2)c(C)c1,i,i
CCOC(=O)c1c(NC(=O)CSc2nc3ccccc3s2)sc(C(C)=O)c1C,i,i
Cc1ccc(C(=O)Oc2cc(-c3ccc4c(c3)OCO4)cc(=O)c3c(C)oc(C)c23)cc1,i,?
COc1ccc(NC(=O)/C(C#N)=C\c2cc(C)n(-c3ccc(Oc4ccc([N+](=O)[O-])cn4)cc3)c2C)cc1,i,7.9µM
COc1cc(/C=N/NC(=O)COc2ccccc2C)ccc1OC(=O)c1cccs1,i,i
COc1cccc(OCCCn2c(-c3ccc(Cl)cc3)nc3ccccc3c2=O)c1,i,i
SMILES,Cruzain inh Det,Cruzain inh noDet
COC(=O)CCNC(=O)N1CCN(c2nnc(C)c3c(C)n(-c4ccc(Cl)cc4)nc23)CC1,i,i
O=c1cc(/N=C/c2coc3c(ccc4ccccc43)c2=O)[nH]c(=S)[nH]1,i,7.9µM
COC(=O)c1c(NC(=O)COC(=O)[C@@H](NS(=O)(=O)c2ccc(C)cc2)C(C)C)sc2c1CCC2,i,16µM
Cc1cc(C)c(S(=O)(=O)NCC(c2ccc(N(C)C)cc2)N2CCc3ccccc32)c(C)c1 (stereo not given),i,20µM
CCC(=O)N1CCc2cc(Br)cc(S(=O)(=O)CCC(=O)N(C)c3cccc(C)c3)c21,i,i
COc1ccc(NC(=O)c2ccc3c(c2)c(C)c(C)n3Cc2ccc(F)cc2)c(OC)c1,i,?
CCOC(=O)c1c(NC(=O)CN2C(=O)c3ccccc3C2=O)sc(Cc2ccc3c(c2)OCO3)c1C,i,10µM
S=C=Nc1cccc2ccccc12,i,i
CCc1ccc(OCCSc2nc(-c3cccc(C)c3)nc3cc(=O)[nH]n23)cc1,i,i
COc1cc2oc(=O)cc(-c3cccc(-c4ccc(C(F)(F)F)cc4)c3)c2c(OC)c1OC,i,i
O=C(O)/C(=C\c1ccc(O)cc1)c1cccc2ccccc12,i,i
CC(C)[C@@H](C(=O)O)N1C(=O)c2ccccc2C1=O,i,i
N/C(=N\c1nc(CSc2ccc(Cl)cc2)cc(=O)[nH]1)Nc1cccc2ccccc12,i,10µM
COc1ccc(-c2cc(=O)oc3c4c(ccc23)OCN(Cc2ccccc2)C4)cc1,i,25µM
CCCCOC(=O)c1ccc(NC(=O)Cc2coc3ccc(C(C)C)cc23)cc1,i,i
CN1Cc2c(N3CCOCC3)nc(SCc3ccccc3)c(C#N)c2CC1(C)C,i,i
CCOc1ccc(NC(=O)Nc2nnc(N3CCCCC3C)s2)cc1 (stereo not given),i,?
